# Test results: PubChem BioAssay (NCI)
# This is part of a sample that, as a whole, favours compounds with a hit. Of some 79,000 tested, about 15% had one in any assay. Values without a mark were called inactive. Active and inactive are the calls of the source. Rule as the data show it: active = growth inhibition above about 70%; inactive = the rest.
# What was measured:
# [1] = NCI Yeast Anticancer Drug Screen. Data for the rad52 strain (AID 147);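 also: 0% = growth of vehicle-treated control cultures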; details: S. cerevisiae rad52 mutant growth inhibition, active compounds read high
# Outline: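 Here a repair-compromised yeast strain receives each compound; its growth is then quantified and normalised to vehicle-only controls.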
# [2] = NCI Yeast Anticancer Drug Screen. Data for the wt1 strain (AID 149);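 also: 0% = growth of vehicle-treated wt1 cultures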; details: S. cerevisiae wt1 strain (SPY 50644) growth inhibition, active compounds read high
# Outline: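 Using yeast strain wt1, compound-induced growth inhibition was determined against vehicle-treated cultures.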
# [3] = NCI Yeast Anticancer Drug Screen. Data for the rad50EPP+ strain (AID 151);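 also: 0% = growth of vehicle-treated control cultures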; details: S. cerevisiae rad50 mutant strain, active compounds read high
# Outline: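 Read-out is yeast growth inhibition relative to vehicle; cells used were the rad50EPP+ strain.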
# [4] = NCI Yeast Anticancer Drug Screen. Data for the mgt1 strain (AID 153); details: S. cerevisiae mgt1 mutant growth inhibition, active compounds read high
# Outline: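 Measured: inhibition of mgt1 yeast growth by compound, normalized to vehicle-treated cultures.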
# [5] = NCI Yeast Anticancer Drug Screen. Data for the rad50 strain (AID 155);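 also: 0% = growth of vehicle-only cultures of the same strain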; details: S. cerevisiae rad50 strain growth inhibition, active compounds read high
# Outline: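 Relative growth inhibition (compound vs vehicle) was measured in yeast with a defined repair-gene alteration.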
# [6] = NCI Yeast Anticancer Drug Screen. Data for the mec2-1 strain (AID 157); details: S. cerevisiae mec2-1 strain, active compounds read high
# Outline: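 Using mec2-1 yeast: add compound, measure growth, express inhibition versus vehicle-treated cultures.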
# [7] = NCI Yeast Anticancer Drug Screen. Data for the rad14 strain (AID 159);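 also: 0% = growth of vehicle-treated control cultures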; details: S. cerevisiae rad14 strain growth inhibition, active compounds read high
# Outline: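 Screen for anticancer potential: a yeast strain altered in DNA damage repair is grown with compound, and reduced growth is quantified against vehicle controls.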
# [8] = NCI Yeast Anticancer Drug Screen. Data for the sgs1 mgt1 strain (AID 161);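 also: 0% = growth of cultures given vehicle only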; details: S. cerevisiae sgs1 mgt1 strain, active compounds read high
# Outline: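 This yeast growth screen uses a strain with defined DNA-repair lesions; compound-treated growth is compared with vehicle-treated growth.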
# [9] = NCI Yeast Anticancer Drug Screen. Data for the CLN2oe strain (AID 163);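 also: 0% = growth of vehicle-only control cultures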; details: S. cerevisiae CLN2oe strain, active compounds read high
# Outline: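 Whole-cell yeast growth assay. A strain engineered for altered cell-cycle control received compound, and inhibition relative to vehicle-treated cultures was recorded.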
# [10] = NCI Yeast Anticancer Drug Screen. Data for the cln2 rad14 strain (AID 165);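 also: 0% = growth equal to vehicle treated cultures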; details: S. cerevisiae cln2 rad14 strain, active compounds read high
# Outline: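 Yeast strain cln2 rad14, bearing defects in cell cycle control and DNA repair, serves as the test system; values reflect growth inhibition compared with vehicle.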
# [11] = NCI Yeast Anticancer Drug Screen. Data for the bub3 strain (AID 167); details: S. cerevisiae bub3 mutant strain, active compounds read high
# Outline: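 Screening used yeast with an engineered genetic alteration affecting cell cycle control. Compound-exposed cultures were compared with vehicle cultures, and reduced growth was taken as inhibition.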
# [12] = NCI Yeast Anticancer Drug Screen. Data for the wt2 strain (AID 169);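 also: 0% = growth of vehicle-treated yeast cultures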; details: S. cerevisiae wt2 strain growth inhibition, active compounds read high
# Outline: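 Treated yeast vs. vehicle-treated yeast: growth inhibition determined.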
# [13] = NCI Yeast Anticancer Drug Screen. Data for the sgs1 strain (AID 173);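 also: 0% = growth of vehicle-only control cultures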; details: S. cerevisiae sgs1 mutant, active compounds read high
# Outline: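 A genetically defined yeast mutant is incubated with the test compound, and its growth is compared to that of the same strain given vehicle.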
# [14] = NCI Yeast Anticancer Drug Screen. Data for the mlh1 rad18 strain (AID 175); details: S. cerevisiae mlh1 rad18 strain growth inhibition, active compounds read high
# Outline: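 Steps: expose repair-defective yeast to compound; measure growth; express inhibition against vehicle-treated controls.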
# [15] = NCI Yeast Anticancer Drug Screen. Data for the rad18 strain (AID 177); details: S. cerevisiae rad18 mutant growth inhibition, active compounds read high
# Outline: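 Measured value is growth inhibition of a yeast strain bearing a DNA repair alteration, referenced to vehicle-treated cells.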
# [16] = at 5.0 µM (retest, dose inferred, filed as 0.5)
# [17] = at 50.0 µM (retest, dose inferred, filed as 5.0)
smiles,measurement,setting,value
CC(NCCN(C)C)C1CCC2C3CCc4cc(O)ccc4C3CCC12C (stereo unspecified),growth inhibition,[1]; at 1.2 µM,6%
same,growth inhibition,[1]; at 3.7 µM,16%
same,growth inhibition,[1]; at 11.0 µM,57%
same,growth inhibition,[1]; at 33.0 µM,93% (active)
same,growth inhibition,[1]; at 100.0 µM,95% (active)
same,growth inhibition,[2]; at 1.2 µM,-4%
same,growth inhibition,[2]; at 3.7 µM,-1%
same,growth inhibition,[2]; at 11.0 µM,7%
same,growth inhibition,[2]; at 33.0 µM,43%
same,growth inhibition,[2]; at 100.0 µM,97% (active)
same,growth inhibition,[3]; at 1.2 µM,26%
same,growth inhibition,[3]; at 3.7 µM,41%
same,growth inhibition,[3]; at 11.0 µM,66%
same,growth inhibition,[3]; at 33.0 µM,90% (active)
same,growth inhibition,[3]; at 100.0 µM,96% (active)
same,growth inhibition,[4]; at 1.2 µM,0%
same,growth inhibition,[4]; at 3.7 µM,1%
same,growth inhibition,[4]; at 11.0 µM,13%
same,growth inhibition,[4]; at 33.0 µM,75% (active)
same,growth inhibition,[4]; at 100.0 µM,97% (active)
same,growth inhibition,[5]; at 1.2 µM,14%
same,growth inhibition,[5]; at 3.7 µM,19%
same,growth inhibition,[5]; [16],-10%
same,growth inhibition,[5]; at 11.0 µM,57%
same,growth inhibition,[5]; at 33.0 µM,92% (active)
same,growth inhibition,[5]; [17],55%
same,growth inhibition,[5]; at 50.0 µM,81% (active)
same,growth inhibition,[5]; at 100.0 µM,93% (active)
same,growth inhibition,[6]; at 1.2 µM,2%
same,growth inhibition,[6]; at 3.7 µM,5%
same,growth inhibition,[6]; [16],2%
same,growth inhibition,[6]; at 11.0 µM,14%
same,growth inhibition,[6]; at 33.0 µM,68%
same,growth inhibition,[6]; [17],49%
same,growth inhibition,[6]; at 50.0 µM,61.2%
same,growth inhibition,[6]; at 100.0 µM,97% (active)
same,growth inhibition,[7]; at 1.2 µM,3%
same,growth inhibition,[7]; at 3.7 µM,4%
same,growth inhibition,[7]; at 11.0 µM,13%
same,growth inhibition,[7]; at 33.0 µM,65%
same,growth inhibition,[7]; at 100.0 µM,98% (active)
same,growth inhibition,[8]; [16],7%
same,growth inhibition,[8]; [17],47%
same,growth inhibition,[8]; at 50.0 µM,91.2% (active)
same,growth inhibition,[9]; at 1.2 µM,1%
same,growth inhibition,[9]; at 3.7 µM,1%
same,growth inhibition,[9]; at 11.0 µM,11%
same,growth inhibition,[9]; at 33.0 µM,61%
same,growth inhibition,[9]; at 100.0 µM,95% (active)
same,growth inhibition,[10]; [16],35%
same,growth inhibition,[10]; [17],29%
same,growth inhibition,[10]; at 50.0 µM,41.7%
same,growth inhibition,[11]; at 1.2 µM,6%
same,growth inhibition,[11]; at 3.7 µM,11%
same,growth inhibition,[11]; [16],-4%
same,growth inhibition,[11]; at 11.0 µM,33%
same,growth inhibition,[11]; at 33.0 µM,76% (active)
same,growth inhibition,[11]; [17],44%
same,growth inhibition,[11]; at 50.0 µM,63.1%
same,growth inhibition,[11]; at 100.0 µM,94% (active)
same,growth inhibition,[12]; at 1.2 µM,-1%
same,growth inhibition,[12]; at 3.7 µM,0%
same,growth inhibition,[12]; at 11.0 µM,15%
same,growth inhibition,[12]; at 33.0 µM,84% (active)
same,growth inhibition,[12]; at 100.0 µM,97% (active)
same,growth inhibition,[13]; at 1.2 µM,3%
same,growth inhibition,[13]; at 3.7 µM,9%
same,growth inhibition,[13]; at 11.0 µM,42%
same,growth inhibition,[13]; at 33.0 µM,87% (active)
same,growth inhibition,[13]; at 100.0 µM,96% (active)
same,growth inhibition,[14]; [16],4%
same,growth inhibition,[14]; [17],59%
same,growth inhibition,[14]; at 50.0 µM,82.4% (active)
same,growth inhibition,[15]; at 1.2 µM,22%
same,growth inhibition,[15]; at 3.7 µM,20%
same,growth inhibition,[15]; at 11.0 µM,52%
same,growth inhibition,[15]; at 33.0 µM,91% (active)
same,growth inhibition,[15]; at 100.0 µM,95% (active)
CCCCCCCCCCCCCCCCOP(=O)(O)OCC(N)C(=O)O (stereo unspecified),growth inhibition,[1]; at 1.2 µM,-2%
same,growth inhibition,[1]; at 3.7 µM,5%
same,growth inhibition,[1]; at 11.0 µM,54%
same,growth inhibition,[1]; at 33.0 µM,98% (active)
same,growth inhibition,[1]; at 100.0 µM,98% (active)
same,growth inhibition,[2]; at 1.2 µM,-19%
same,growth inhibition,[2]; at 3.7 µM,-22%
same,growth inhibition,[2]; at 11.0 µM,39%
same,growth inhibition,[2]; at 33.0 µM,98% (active)
same,growth inhibition,[2]; at 100.0 µM,97% (active)
same,growth inhibition,[3]; at 1.2 µM,-17%
same,growth inhibition,[3]; at 3.7 µM,-4%
same,growth inhibition,[3]; at 11.0 µM,80% (active)
same,growth inhibition,[3]; at 33.0 µM,98% (active)
same,growth inhibition,[3]; at 100.0 µM,98% (active)
same,growth inhibition,[4]; at 1.2 µM,-1%
same,growth inhibition,[4]; at 3.7 µM,5%
same,growth inhibition,[4]; at 11.0 µM,52%
same,growth inhibition,[4]; at 33.0 µM,97% (active)
same,growth inhibition,[4]; at 100.0 µM,97% (active)
same,growth inhibition,[5]; at 1.2 µM,-20%
same,growth inhibition,[5]; at 3.7 µM,-6%
same,growth inhibition,[5]; [16],-25%
same,growth inhibition,[5]; at 11.0 µM,42%
same,growth inhibition,[5]; at 33.0 µM,97% (active)
same,growth inhibition,[5]; [17],98% (active)
same,growth inhibition,[5]; at 50.0 µM,98.4% (active)
same,growth inhibition,[5]; at 100.0 µM,97% (active)
same,growth inhibition,[6]; at 1.2 µM,6%
same,growth inhibition,[6]; at 3.7 µM,3%
same,growth inhibition,[6]; [16],12%
same,growth inhibition,[6]; at 11.0 µM,50%
same,growth inhibition,[6]; at 33.0 µM,98% (active)
same,growth inhibition,[6]; [17],99% (active)
same,growth inhibition,[6]; at 50.0 µM,98.2% (active)
same,growth inhibition,[6]; at 100.0 µM,97% (active)
same,growth inhibition,[7]; at 1.2 µM,4%
same,growth inhibition,[7]; at 3.7 µM,-4%
same,growth inhibition,[7]; at 11.0 µM,59%
same,growth inhibition,[7]; at 33.0 µM,98% (active)
same,growth inhibition,[7]; at 100.0 µM,97% (active)
same,growth inhibition,[8]; [16],-13%
same,growth inhibition,[8]; [17],99% (active)
same,growth inhibition,[8]; at 50.0 µM,98.8% (active)
same,growth inhibition,[9]; at 1.2 µM,6%
same,growth inhibition,[9]; at 3.7 µM,-10%
same,growth inhibition,[9]; at 11.0 µM,-3%
same,growth inhibition,[9]; at 33.0 µM,94% (active)
same,growth inhibition,[9]; at 100.0 µM,97% (active)
same,growth inhibition,[10]; [16],6%
same,growth inhibition,[10]; [17],99% (active)
same,growth inhibition,[10]; at 50.0 µM,98% (active)
same,growth inhibition,[11]; at 1.2 µM,-13%
same,growth inhibition,[11]; at 3.7 µM,-29%
same,growth inhibition,[11]; [16],-14%
same,growth inhibition,[11]; at 11.0 µM,34%
same,growth inhibition,[11]; at 33.0 µM,98% (active)
same,growth inhibition,[11]; [17],99% (active)
same,growth inhibition,[11]; at 50.0 µM,98.8% (active)
same,growth inhibition,[11]; at 100.0 µM,98% (active)
same,growth inhibition,[12]; at 1.2 µM,-17%
same,growth inhibition,[12]; at 3.7 µM,-22%
same,growth inhibition,[12]; at 11.0 µM,-22%
same,growth inhibition,[12]; at 33.0 µM,-22%
same,growth inhibition,[12]; at 100.0 µM,48%
same,growth inhibition,[13]; at 1.2 µM,14%
same,growth inhibition,[13]; at 3.7 µM,1%
same,growth inhibition,[13]; at 11.0 µM,51%
same,growth inhibition,[13]; at 33.0 µM,98% (active)
same,growth inhibition,[13]; at 100.0 µM,98% (active)
same,growth inhibition,[14]; [16],-26%
same,growth inhibition,[14]; [17],99% (active)
same,growth inhibition,[14]; at 50.0 µM,98.2% (active)
same,growth inhibition,[15]; at 1.2 µM,-25%
same,growth inhibition,[15]; at 3.7 µM,-11%
same,growth inhibition,[15]; at 11.0 µM,40%
same,growth inhibition,[15]; at 33.0 µM,97% (active)
same,growth inhibition,[15]; at 100.0 µM,97% (active)
